Screening results deposited in PubChem BioAssay by National Center for Advancing Translational Sciences (NCATS).
Most compounds without a hit are left out; they make up all but 3% or so of the library.
Chronic BCR inh – inhibitors of chronic active B-cell receptor signaling; ABC-DLBCL IkBa-CBG/CBR reporter, luminescence ratio, 4 h; Potency, µM (titrated, usually from 46.1 µM), actives largely listed as inhibitors; 340,000 compounds, 0.05% hits; AID 493014; active = well fitted inhibition curve with a large enough effect in the signal ratio, with a control signal flat, not every such curve was filed as active; inconclusive = small, poorly fitted or top-dose-only effect, or effect the other way, or a change in a side signal; the % refers to the signal ratio
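TMD8 ABC-DLBCL cells carrying doxycycline-inducible green luciferase fused to IkappaBalpha plus unfused red luciferase were exposed to compounds (up to 46 uM) for 4 hrs at 37C. Activity came from the overlap-corrected green/red luminescence ratio.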
LDHA inh – LDHA (human) enzyme inhibition | P00338 | 480,000 compounds, 0.15% hits | AID 1347041 | activity change, % (values are at about 110 or 230 µM) | purified LDHA, NADH/diaphorase-resazurin fluorescence; stronger effect = lower value; in the data active = activity change below about -30%; inconclusive = mostly about -25% to -30%
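Resorufin fluorescence (ex540/em590), read at 0 and 20 min after diaphorase/resazurin addition, reports the NADH left after a 5 min room-temperature reaction of 2 nM human LDH5 with 0.06 mM NADH and 0.2 mM pyruvate.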
hERG WT inh – inhibitors of human wildtype KCNH2 potassium channel; 340,000 compounds, 0.37% hits; AID 720551; U2OS, BacMam KCNH2, thallium flux FluxOr; stronger effect = lower value; activity change, % at 1.84 µM; Q12809;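 active = maximum activity change below -70%; inconclusive = maximum activity change between -70% and -50%; inactive = maximum activity change above -50%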
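U2OS cells were transduced with wild-type KCNH2 virus (2.03 x 10^8 / mL) for 4 h at room temperature, then cultured overnight at 37 C. Thallium flux was read with FluxOr dye. Rate constants were normalized to DMSO controls.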
ClpP mod – qHTS Assay for Activators of ClpP; 340,000 compounds, 1.9% hits; ATP-dependent Clp protease proteolytic subunit (Bacillus subtilis (strain 168)), P80244; purified B. subtilis ClpP, FRET peptide cleavage, 20 min; Potency, µM (doses to about 57.5 µM); active = well fitted falling curve with a large enough effect; inconclusive = small, poorly fitted or top-dose-only effect; inactive = no such curve, though single readings can be large or run the other way; note: the source files actives as falling curves though it sought activators and does not explain the sign; nearly all actives have a fitted effect of over 65% in size
Target sequence (P80244 whole entry, looked up): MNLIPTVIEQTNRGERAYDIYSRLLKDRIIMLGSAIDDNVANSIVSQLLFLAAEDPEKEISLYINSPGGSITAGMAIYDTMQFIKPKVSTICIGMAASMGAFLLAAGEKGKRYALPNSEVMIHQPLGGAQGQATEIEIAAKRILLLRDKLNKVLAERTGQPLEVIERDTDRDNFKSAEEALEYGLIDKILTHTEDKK
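ClpP 10 microg/mL final, pH 8 Tris/KCl buffer with BSA, glycerol, Tween-20; compound pinned in; FRET-FV substrate; RT 20 min; Ex320/Em430; ΔFRET vs ADEP 5.8 microM, DMSO, no enzyme.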
ALOX12 inh – inhibitors of human 12S-lipoxygenase ALOX12; 580,000 compounds, 1.1% hits; Potency, µM (top dose mostly 108 µM), most hits filed as inhibitors; purified 12hLO, xylenol orange hydroperoxide absorbance; P18054; AID 1671190; active = well fitted inhibition curve with a large enough effect; inconclusive = small, poorly fitted or top-dose-only effect, or another doubt; inactive = no such curve, though single readings can be large or run the other way
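Purified human 12hLO at 150 nM in 25 mM Hepes, 0.01% Triton X-100, pH 7.0, preincubated 15 min at room temperature with compound. Reaction started with 40 uM arachidonic acid, 30 min at room temperature. Hydroperoxide measured by Fe-xylenol orange, 573/405 nm absorbance ratio.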
KCNH2 3.1 block – blocks the human KCNH2 3.1 channel isoform. U2OS KCNH2 3.1, thallium flux FluxOr; stronger effect = lower value. activity change, % (tested at about 1.8 µM). 340,000 compounds, 0.95% hits. AID 720553;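 active = maximum activity change below -70%; inconclusive = maximum activity change from -70% to -50%; inactive = maximum activity change above -50%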;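 note: thallium influx rate constant from kinetic fluorescence after stimulation buffer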
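Virally transduced U2OS (3.1 isoform, 4 h infection in dark at RT) → overnight 37 C → FluxOr + Red40 in HBSS/HEPES, 45 min → stimulation buffer, 2 min kinetic read → rate constant vs DMSO controls.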
Hits are given with their value; ! = not confirmed by another sample.

What do the screens show for `C=C(Cl)COc1ccc2c(C)cc(=O)oc2c1`?
Chronic BCR inh: inconclusive; LDHA inh: inactive; hERG WT inh: inactive; ClpP mod: 10µM; ALOX12 inh: inactive; KCNH2 3.1 block: inactive

How did CC(/C=N/NC(=O)c1ccc(Cn2cc([N+](=O)[O-])cn2)o1)=C\c1ccccc1 do in these assays?
Chronic BCR inh: inconclusive; LDHA inh: inactive; hERG WT inh: inactive; ClpP mod: inactive; ALOX12 inh: inactive; KCNH2 3.1 block: -78.7

How did CCC(=O)Nc1c(S(=O)(=O)c2ccccc2)c2nc3ccccc3nc2n1C(C)c1ccccc1 (stereo not given) do in these assays?
Chronic BCR inh: inconclusive; LDHA inh: inactive; hERG WT inh: inactive; ClpP mod: 32µM; ALOX12 inh: inactive; KCNH2 3.1 block: inactive

What do the screens show for `O=C(Nc1nncs1)c1cc(-c2ccco2)nc2ccccc12`?
Chronic BCR inh: inactive; LDHA inh: inactive; hERG WT inh: -73; ClpP mod: inactive; ALOX12 inh: inconclusive; KCNH2 3.1 block: inactive

What do the screens show for `Cc1ccc(-c2cc(C(=O)N3CCCC(C(F)(F)F)C3)c3ccccc3n2)o1` (stereo not given)?
Chronic BCR inh: inactive; LDHA inh: inactive; hERG WT inh: inactive; ClpP mod: 15.8µM; ALOX12 inh: 7.94µM!; KCNH2 3.1 block: inactive

How did O=C(Cc1ccccc1)NC(=S)Nc1ccc(OC(F)F)cc1 do in these assays?
Chronic BCR inh: inactive; LDHA inh: inactive; hERG WT inh: inactive; ALOX12 inh: 35µM; KCNH2 3.1 block: inactive

What do the screens show for `Cc1cc(C)c2[nH]c(=O)c(CN(Cc3ccco3)C(=S)NCC3CCCO3)cc2c1` (stereo not given)?
Chronic BCR inh: inactive; LDHA inh: inactive; hERG WT inh: inactive; ClpP mod: inactive; ALOX12 inh: inactive; KCNH2 3.1 block: inactive

What do the screens show for `COc1ccc(-c2cc(-c3ccccc3)nc(SCC(=O)Nc3ccccc3F)c2C#N)cc1`?
LDHA inh: inactive; ClpP mod: inconclusive; ALOX12 inh: inactive

How did C=C1c2cc(OC)ccc2NC(=O)N1CC do in these assays?
Chronic BCR inh: inactive; LDHA inh: inactive; hERG WT inh: inactive; ClpP mod: 3.2µM; ALOX12 inh: inactive; KCNH2 3.1 block: inactive

How did CCN1C(=O)CCc2cc(NC(=O)c3ccc(OC(F)(F)F)cc3)ccc21 do in these assays?
ALOX12 inh: inactive

What do the screens show for `Cc1cc(O)c2c(CN3CCN(Cc4ccccc4)CC3)cc(=O)oc2c1`?
Chronic BCR inh: inconclusive; LDHA inh: -31.3!; hERG WT inh: inactive; ClpP mod: inactive; ALOX12 inh: inconclusive; KCNH2 3.1 block: inactive

How did CCn1c(SCC(=O)Nc2ccc3c(c2)OCCO3)nc2ccsc2c1=O do in these assays?
LDHA inh: inactive; ALOX12 inh: inconclusive

How did CCn1c(-c2nn(C)c(C)c2Cl)n[nH]c1=S do in these assays?
Chronic BCR inh: inactive; LDHA inh: inactive; hERG WT inh: inactive; ClpP mod: inactive; ALOX12 inh: inactive; KCNH2 3.1 block: inactive

Results for COCCn1c(SCc2nc(-c3ccc(Br)cc3)no2)nc2ccsc2c1=O ?
LDHA inh: inactive; ALOX12 inh: inactive

What do the screens show for `Clc1cccc(-c2nn3c(-c4ccc5ccccc5n4)nnc3s2)c1`?
LDHA inh: inactive; ALOX12 inh: 35µM

What do the screens show for `Cc1ccc(C(=O)NCC(C)C)cc1N`?
LDHA inh: inactive; ALOX12 inh: inactive

What do the screens show for `O=C(c1cc2cc(Cl)cc(Cl)c2oc1=O)N1CCOCC1`?
Chronic BCR inh: inactive; LDHA inh: inactive; hERG WT inh: inactive; ClpP mod: 22µM; ALOX12 inh: inactive; KCNH2 3.1 block: inactive

Results for CC1CCC(NC(=O)c2cc(-c3ccccc3)nc3ccccc23)CC1 (stereo not given) ?
LDHA inh: inactive; ALOX12 inh: 0.794µM

What do the screens show for `CSc1cccc(NC(=O)Cn2c(N3CCOCC3)nc(C)cc2=O)c1`?
ALOX12 inh: inactive

Results for O=C(Nc1ccccc1)c1cc(-c2cccnc2)nc2ccccc12 ?
LDHA inh: inactive; ALOX12 inh: inactive

Results for CCN(CC(=O)NCc1cccs1)C(=O)c1cccc(S(=O)(=O)Nc2ccccc2Cl)c1 ?
Chronic BCR inh: inactive; LDHA inh: inactive; hERG WT inh: inactive; ClpP mod: 35µM; ALOX12 inh: inactive; KCNH2 3.1 block: inactive

What do the screens show for `CCOC1=C/C(=C/c2c(N)n3nc(-c4ccccc4)sc3nc2=O)C=CC1=O`?
Chronic BCR inh: inconclusive; LDHA inh: inactive; hERG WT inh: inactive; ALOX12 inh: inconclusive; KCNH2 3.1 block: inactive
